“And” between values parts separate entries of the source, which are not always exact repeats. Equal entries are not always repeated. Among all 5,500 compounds or so, about 2,000 (36%) were called active. Not shown: some 18% with an inconclusive outcome. Cut-off read from the data, not from the text of the source: active = normalized growth mostly below about 0.91 (no sharp cut-off); inconclusive = no clear call, values can overlap the other calls; inactive = mostly above about 0.92. The list shows a part of the results.
Assay: chemical genetic growth profiling, strain panel (AID 1159580);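 note: tested at 20 µM; growth read once vehicle control cultures reached saturation at 30 °C; 1 = growth at the plate median or of vehicle wells; lower values mean less growth of the strain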
Settings: S. cerevisiae deletion strains, growth OD

Measured: normalized growth

CCC[C@H](N[C@@H](C)C(=O)N1[C@H](C(=O)O)C[C@@H]2CCCC[C@@H]21)C(=O)OCC
inactive: locus YAL013W, strain DEP1, stronger effect = lower value 1.01 | locus YAL021C, strain ccr4, stronger effect = lower value 1.01 | locus YAL026C, strain drs2, stronger effect = lower value 1.01 | locus YAL030W, strain snc1, stronger effect = lower value 1.02 | locus YBL061C, strain skt5, stronger effect = lower value 1.01 | locus YBR009C, strain hhf1, stronger effect = lower value 1.01 | locus YBR021W, strain FUR4, stronger effect = lower value 1.03 | locus YBR023C, strain chs3, stronger effect = lower value 1.02 | locus YBR171W, strain sec66, stronger effect = lower value 1.02 | locus YBR229C, strain ROT2, stronger effect = lower value 1 | locus YBR231C, strain swc5, stronger effect = lower value 1.02 | locus YBR279W, strain paf1, stronger effect = lower value 1.01 | locus YCL011C, strain gbp2, stronger effect = lower value 1.01 | locus YCL016C, strain dcc1, stronger effect = lower value 1.01 | locus YCL029C, strain bik1, stronger effect = lower value 1.04 | locus YCL069W, strain vba3, stronger effect = lower value 1.02 | locus YCR088W, strain abp1, stronger effect = lower value 1.02 | locus YDL005C, strain med2, stronger effect = lower value 1.01 | locus YDL035C, strain GPR1, stronger effect = lower value 1.01 | locus YDL040C, strain nat1, stronger effect = lower value 1.01 | locus YDL074C, strain BRE1, stronger effect = lower value 1.02 | locus YDL101C, strain DUN1, stronger effect = lower value 1.01 | locus YDL134C, strain PPH21, stronger effect = lower value 1.01 | locus YDL185W, strain tfp1, stronger effect = lower value 1.02 | locus YDL192W, strain arf1, stronger effect = lower value 1.02 | locus YDR001C, strain nth1, stronger effect = lower value 1.01 | locus YDR069C, strain doa4, stronger effect = lower value 1.03 | locus YDR101C, strain arx1, stronger effect = lower value 1.01 | locus YDR137W, strain rgp1, stronger effect = lower value 0.99 | locus YDR150W, strain NUM1, stronger effect = lower value 1.02 | locus YDR159W, strain sac3, stronger effect = lower value 1.02 | locus YDR162C, strain NBP2, stronger effect = lower value 1.01 | locus YDR195W, strain ref2 1.04 | locus YDR297W, strain sur2, stronger effect = lower value 1.02 | locus YDR318W, strain mcm21, stronger effect = lower value 1.02 | locus YDR334W, strain swr1, stronger effect = lower value 1.01 | locus YDR335W, strain msn5, stronger effect = lower value 1.01 | locus YDR388W, stronger effect = lower value 1.03 | locus YDR392W, strain spt3, stronger effect = lower value 0.981 | locus YDR502C, strain sam2, stronger effect = lower value 1.01 | locus YEL003W, strain gim4, stronger effect = lower value 1.01 | locus YEL037C, strain rad23, stronger effect = lower value 1.02 | locus YEL061C, strain CIN8 (second series), stronger effect = lower value 1.01 | locus YEL061C, strain CIN8, stronger effect = lower value 1 | locus YER015W, strain faa2, stronger effect = lower value 1.01 | locus YER016W, strain bim1, stronger effect = lower value 1.02 | locus YER110C, stronger effect = lower value 1.02 | locus YER111C, strain swi4, stronger effect = lower value 1.02 | locus YER155C, strain BEM2 (second series), stronger effect = lower value 1.05 | locus YER155C, strain BEM2, stronger effect = lower value 1 | locus YER167W, strain BCK2, stronger effect = lower value 1.02 | locus YFR010W, strain ubp6, stronger effect = lower value 1.03 | locus YGL078C, strain dbp3, stronger effect = lower value 1.02 | locus YGL086W, strain mad1, stronger effect = lower value 1.02 | locus YGL167C, strain pmr1, stronger effect = lower value 1.02 | locus YGL173C, strain kem1, stronger effect = lower value 1.01 | locus YGL227W, strain vid30, stronger effect = lower value 1.02 | locus YGL240W, strain doc1, stronger effect = lower value 1.03 | locus YGL248W, strain PDE1, stronger effect = lower value 1.01 | locus YGL253W, strain hxk2, stronger effect = lower value 1.02 | locus YGR078C, strain PAC10, stronger effect = lower value 1.02 | locus YGR135W, strain pre9, stronger effect = lower value 1.01 | locus YGR229C, strain SMI1, stronger effect = lower value 1.02 | locus YGR252W, strain gcn5, stronger effect = lower value 1.01 | locus YHR013C, strain ard1, stronger effect = lower value 1.02 | locus YHR027C, strain rpn1, stronger effect = lower value 1.02 | locus YHR030C, strain SLT2, stronger effect = lower value 1.01 and 1 | locus YHR079C, strain IRE1 (second series), stronger effect = lower value 1.01 | locus YHR079C, strain IRE1, stronger effect = lower value 0.993 | locus YHR094C, strain hxt1, stronger effect = lower value 1.02 | locus YHR129C, strain ARP1, stronger effect = lower value 1.01 | locus YHR142W, strain chs7, stronger effect = lower value 1.03 | locus YHR200W, strain rpn10, stronger effect = lower value 1.03 | locus YIL066C, strain RNR3, stronger effect = lower value 1.02 | locus YIL073C, strain SPO22, stronger effect = lower value 1.03 | locus YIL125W, strain kgd1, stronger effect = lower value 1.02 | locus YIR030C, strain dcg1, stronger effect = lower value 1.01 | locus YJL092W, strain hpr5, stronger effect = lower value 1.01 | locus YJL095W, strain BCK1 (second series), stronger effect = lower value 1.02 | locus YJL095W, strain BCK1, stronger effect = lower value 1.01 and 1 | locus YJL115W, strain asf1, stronger effect = lower value 1.02 | locus YJL129C, strain trk1, stronger effect = lower value 1.01 | locus YJL134W, strain LCB3, stronger effect = lower value 1.02 | locus YJL154C, strain vps35, stronger effect = lower value 1.01 | locus YJL164C, strain tpk1, stronger effect = lower value 1.01 | locus YJL166W, strain qcr8, stronger effect = lower value 1.04 | locus YJL168C, strain set2, stronger effect = lower value 1.02 | locus YJL187C, strain SWE1 (second series), stronger effect = lower value 1.01 | locus YJL187C, strain SWE1, stronger effect = lower value 1.01 | locus YJR043C, strain POL32, stronger effect = lower value 1.01 | locus YJR066W, strain TOR1, stronger effect = lower value 0.96

From PubChem BioAssay AID1159580 (chemical genetic matrix, 2015)
